Active and inactive are the calls of the source. The rule behind the calls is not given here.
Tested on: Ras
Test: fluorescent GTP concentration effect on GTPase potency – biochemical, four GTPases, bead flow cytometry, mechanism study, profiling panel (AID 743330)
Conditions: bead-based flow cytometry, fluorescent GTP binding to GTPases

Compound | EC50
CC1(C)Cc2c(sc(NC(=S)NC(=O)c3ccc(F)cc3)c2C(=O)O)CO1 | 31 nM (active)
CCC1(C)Cc2c(sc(NC(=S)NC(=O)c3ccccc3)c2C(=O)O)CO1 (configuration not stated) | 5 nM (active)

From PubChem BioAssay AID743330 (NMMLSC, 2014)
